We go through 49 compounds from PubChem BioAssay AID686979 (National Center for Advancing Translational Sciences (NCATS), 2013).

Hit rate of the full screen: of about 420,000 compounds, about 50,000 (12%) were called active. About 26% were inconclusive and are not listed. The sample as a whole holds a higher share of actives than the screen did. Values without a mark were called inactive. Calls follow the shape of the dose curve; as a rule, active = well fitted inhibition curve with a large enough effect; inconclusive = small, poorly fitted or top-dose-only effect; inactive = flat fitted curve, though single readings scatter.
% is scaled to controls: 0 for no effect and ±100 for the full control effect; potency is read from the fitted curve at half-maximal effect.

This test in a line: qHTS for Inhibitors of human tyrosyl-DNA phosphodiesterase 1 (TDP1): qHTS in cells in presence of CPT. Also: nearly all actives have a fitted effect of over 55% in size. Particulars: chicken DT40 Tdp1-/-;hTDP1 cells + 20 nM CPT, ATP luminescence, 48 h; series mostly up to 46.2 µM; activity change, negative = growth inhibition: at the top concentration. In outline: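 Chicken DT40 Tdp1-/- cells complemented with human TDP1, 400 cells/well, exposed to compounds plus 20 nM camptothecin for at least 48 h at 37 C; viability read as ATP content by CellTiter-Glo luminescence.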
A general note: qHTS replaces the single test concentration by a dilution series.
For the compound `O=C(NCc1nnnn1-c1ccc(Cl)cc1)c1ccc([N+](=O)[O-])o1`, the Potency is 18.4 µM (active).
On to `COc1cc(CN2CCCN(C)CC2)c([N+](=O)[O-])cc1OC`, for which the “activity change, negative = growth inhibition” value was -17.5%.
Regarding `COc1cc2c(cc1OC)CC(=O)N(CCCN(C)C[C@H]1Cc3cc(OC)c(OC)cc31)CC2`, the “activity change, negative = growth inhibition” value was 1.31%.
Take `COc1ccccc1NC(=O)CCN1CCN(c2ccc(Cl)cc2)CC1`: the Potency was 14.6 µM (active).
Take `Cn1c(-c2ccccc2)c[n+]2c1CCCCC2`: the “activity change, negative = growth inhibition” value is 5.76%.
Turning to `O=C1c2ccccc2C(=O)N1CCOc1ccc(F)cc1`, the “activity change, negative = growth inhibition” value is 12.8%.
On the same count and under the same terms, with `Cc1cccc(NC(=O)C2CCN(C(=O)NC3CCCCC3)CC2)c1` the figure was 2.85%.
In the case of `O=C(Nc1ccccc1)C1CC(=O)n2c(nc3ccccc32)N1` (centres undefined), the “activity change, negative = growth inhibition” value was -4.62%.
Take `Cc1cc2ccccc2n1CCC(=O)O`: the “activity change, negative = growth inhibition” value was 10.1%.
On to `COc1ccc(-c2noc(CSc3nc4ccc(C)cc4[nH]3)n2)cc1`, for which the Potency was 20.6 µM (active).
Regarding `CCOc1ccc(NC(=O)CCC(=O)NNC(=O)NC2CCCCC2)cc1`, the “activity change, negative = growth inhibition” value was -25.9%.
Same read-out and setting: the value for `CCN(C(=O)CSc1ncnc2c1cnn2-c1ccccc1)C1CCS(=O)(=O)C1` (centres undefined) was -4.58%.
Turning to `O=C(CN1CCN(c2cccc(Cl)c2)CC1)Nc1ccc(S(=O)(=O)N2CCOCC2)cc1`, the Potency was 20.6 µM (active).
As to `COc1ccccc1C(=O)OCc1cc(=O)n2nc(-c3cccs3)sc2n1`, the “activity change, negative = growth inhibition” value is -2.98%.
On to `CCCNC(=O)C1CCC(Cn2c(=O)c3sccc3n(Cc3ccccc3F)c2=O)CC1` (centres undefined), for which the Potency was 14.6 µM (active).
For `Cc1cc(C(=O)OCC(=O)NCc2ccco2)c(C)n1-c1ccccc1`, the Potency was 2.31 µM (active).
Regarding `COc1cc(OC)c(NC(=O)C2CCCN2C(=O)OCc2ccccc2)cc1Cl` (centres undefined), the “activity change, negative = growth inhibition” value was -5.29%.
As to `Cn1c(=O)c2c(nc(N/N=C/c3cccs3)n2Cc2ccc(Br)cc2)n(C)c1=O`, the Potency is 20.6 µM (active).
Turning to `CCCCc1cc2c(s1)CCCC/C2=N/O`, the “activity change, negative = growth inhibition” value is -6.51%.
As to `Cc1ccc(-c2nn(-c3ccccc3)cc2C(=O)NC2CCC(O)CC2)cc1` (centres undefined), the “activity change, negative = growth inhibition” value was -21.6%.
Regarding `COc1ccc(/C(C)=N/N2CCOCC2)c(O)c1`, the “activity change, negative = growth inhibition” value is 2.69%.
In the case of `COC(=O)C1CC2=C(CC(C)(C)CC2=O)N(c2ccccc2)C1=O` (centres undefined), the “activity change, negative = growth inhibition” value is -3.49%.
In the case of `S=c1[nH]nc2c3c4c(sc3ncn12)CCCC4`, the “activity change, negative = growth inhibition” value is -7.17%.
In the case of `O=C(CN1CCN(S(=O)(=O)c2ccc3ccccc3c2)CC1)NC(=O)NC1CCCCC1`, the “activity change, negative = growth inhibition” value was -16.3%.
On to `COc1ccc(S(=O)(=O)N2CCOCC2)cc1NC(=O)Cc1coc2cc(C)ccc12`, for which the “activity change, negative = growth inhibition” value is -12.2%.
Still for that read-out and setting: the value for `CSc1nnc(-c2ccc(C(F)(F)F)cn2)o1` was 20.6%.
For the compound `O=CN1CCN(C(=O)c2ccc(Br)o2)CC1`, the “activity change, negative = growth inhibition” value was -0.819%.
`COc1cc(N2C(=O)CSC2=S)cc(OC)c1OC`: the “activity change, negative = growth inhibition” value is -18.5%.
Turning to `NS(=O)(=O)c1ccc(CCNC(=O)CNC(=O)Cc2ccccc2)cc1`, the “activity change, negative = growth inhibition” value was 9.87%.
Take `O=C(NCCCNC(=O)c1ccccc1Cl)c1cnccn1`: the “activity change, negative = growth inhibition” value is 14.9%.
For the compound `CCOC(=O)c1c(S(=O)(=O)N2CCCC(C(=O)NCc3ccc(F)cc3)C2)c(C)n(CC)c1C` (centres undefined), the “activity change, negative = growth inhibition” value is -14.2%.
Still for that read-out and setting: the value for `Cc1cc([N+](=O)[O-])ccc1NC(=O)C1CCCO1` (centres undefined) was 0.207%.
For `CCOC(=O)c1c(NC(=S)Nc2ccccc2C)sc2c1CCC2`, the “activity change, negative = growth inhibition” value is -2.49%.
`CCCCOC(=O)Cn1c(=O)n(CC(=O)OCCCC)c2cc(C)ccc21`: the “activity change, negative = growth inhibition” value was -31.3%.
For `CNC(=S)N/N=C/c1cn(Cc2ccc(C)cc2)c2ccccc12`, the Potency is 18.4 µM (active).
For `O=C(CNC(=O)[C@@H]1Cc2ccccc2CN1)NC1CCCCC1`, the “activity change, negative = growth inhibition” value is -2.66%.
The same measure, in the same setting: with `CC(C)(C)NC(=O)COC(=O)c1cc(Br)ccc1Cl` the figure was 4.4%; with `N#Cc1ccccc1NC(=O)c1cccc(COc2ccc(Cl)cc2Cl)c1`, -5.45%; with `CCOc1ccc(C(CC(=O)O)NC(=O)C23CC4CC(CC(C4)C2)C3)cc1OC` (centres undefined), -3.54%.
In the case of `CN1CCN(c2ccc(NC(=O)c3ccc4c(c3)OCCO4)cc2Cl)CC1`, the “activity change, negative = growth inhibition” value is -20.4%.
`CC(C)c1ccc(NS(=O)(=O)c2cn(C)c(=O)n(C)c2=O)cc1`: the “activity change, negative = growth inhibition” value is -8.08%.
For the compound `CCOc1ccc(NC(=O)CN(C)C(=O)CSc2ccccc2)cc1OCC`, the “activity change, negative = growth inhibition” value is -19.4%.
Take `COCCN(C(=O)C(C)N1C(=O)c2ccccc2C1=O)c1c(N)n(CC(C)C)c(=O)[nH]c1=O` (centres undefined): the “activity change, negative = growth inhibition” value was -29.5%.
The same measure, in the same setting: with `CCOc1ccc(N2CC(C(=O)NCc3ccccn3)CC2=O)cc1` (centres undefined) the figure was -18.4%; with `COc1ccc(C(=O)CN2C(=O)NC(C)(c3ccc(C)cc3)C2=O)cc1OC` (centres undefined), -22.9%.
On to `CN(C)C(=O)c1cccc(-c2cnc3sc(NCc4ccc5c(c4)OCO5)nn23)c1`, for which the Potency was 16.4 µM (active).
In the case of `COC(=O)c1cc(NC(=O)CCS(=O)(=O)c2cc(Br)cc3c2N(C(=O)C2CC2)CC3)cc(C(=O)OC)c1`, the “activity change, negative = growth inhibition” value was -2.75%.
Consider `COc1ccc(NS(=O)(=O)c2ccc(NC(C)=O)cc2)cc1OC`, for which the Potency is 9.2 µM (active).
For `CNC(=S)N/N=C/c1ccc(N2CCOCC2)s1`, the Potency is 4.61 µM (active).
